# Screening data from PubChem.
# Hits are enriched below; roughly 1.2% of the tested compounds scored in any of these assays.
# p97 ATPase inh = blocks human p97 ATPase activity. P55072. recombinant p97 ATPase, Kinase-Glo ATP luminescence, 3 h. inhibition, % at 8 µM. actives 0.42% (n = 220,000). AID 1481; in the data active = inhibition above about 15%;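 also: 0% = DMSO vehicle and 100% = wells lacking enzyme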
# Furin inh = inhibitors of human furin; inhibition, % at 20 µM or 30 µM; purified furin, fluorogenic substrate cleavage; actives 0.061% (n = 220,000); in the data active = inhibition above about 25%
# SUMO HTRF inh = blocks human SUMOylation mediated by UBC9 | AID 2006 | P63279 | actives 0.36% (n = 290,000) | HTRF SUMOylation assay, SAE1/SAE2 + UBC9, in vitro | inhibition, % at 35 µM; in the data active = inhibition above about 50%, passing the limit was not always enough
# Target sequence (P63279 whole entry, looked up): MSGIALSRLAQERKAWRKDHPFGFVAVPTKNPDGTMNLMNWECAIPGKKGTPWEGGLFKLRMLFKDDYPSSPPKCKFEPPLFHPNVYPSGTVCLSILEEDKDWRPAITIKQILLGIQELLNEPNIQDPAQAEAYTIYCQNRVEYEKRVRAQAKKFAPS
# FAS TE block = inhibitors of human fatty acid synthase thioesterase domain; inhibition, % at 15 µM; actives 0.67% (n = 360,000); recombinant FAS-TE, OMFH fluorogenic substrate, fluorescence endpoint; P49327;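 active = compounds whose normalised, plate-corrected inhibition of enzyme fluorescence in the single-dose primary screen is 50% or more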;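 also: 0% = DMSO with enzyme and 100% = substrate without enzyme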
# PKD1 inh = inhibitors of human PKD1 kinase. Q15139. PKD1 kinase fluorescence polarization assay. inhibition, % (concentration not given with the values). actives 0.056% (n = 200,000). AID 797; in the data active = inhibition above about 50%
# DTT redox prof = compounds producing H2O2 with reducing agent – biochemical, NIH compound library profiling, artefact control for MLSCN library redox annotation, primary screen; DTT-dependent redox cycling H2O2, phenol red/HRP absorbance; 100% = 100 µM peroxide control, 0% = buffer; AID 878; activation, % at 10 µM; actives 0.03% (n = 200,000);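 active = activation of at least 50% relative to the plate's high and low controls in the primary single-dose screen; inactive = activation below 50%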;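 also: compound incubated with DTT at 0.8 mM final as the reducing agent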
# FAS-TE conf = FAS thioesterase (human) inhibition, confirmation. shares compounds with FAS TE block. recombinant FAS-TE, OMFH fluorogenic substrate, fluorescence. inhibition, % at 15 µM. actives 45% (n = 2,300). AID 624325;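 active = compounds inhibiting the enzyme by at least 50% at 15 µM in any one of the replicates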;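 also: 0% = enzyme with DMSO only and 100% = wells lacking enzyme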
# An asterisk follows results filed as active; . = not tested or not shown.
SMILES,p97 ATPase inh,Furin inh,SUMO HTRF inh,FAS TE block,PKD1 inh,DTT redox prof,FAS-TE conf
CCc1nc2ccc(C(=O)N(C)Cc3ccco3)cn2c1N(CC)Cc1cccc(Br)c1,.,.,.,6.3,.,.,.
N/C(=N\OC(=O)CCC1CCCCC1)c1ccc([N+](=O)[O-])cc1,-2.2,-5.2,-15.2,26.6,-5.7,1.6,.
COC(=O)c1sc2ccccc2c1NC(=O)c1ccc(S(=O)(=O)N2CCCCC2)cc1,8.6,-11.8,-17.4,62.4*,-3.3,0.5,32.5
O=[N+]([O-])c1ccc(S(=O)(=O)Nc2nnc(C3CCCCC3)s2)cc1,.,.,1.2,50.3*,.,.,65.2*
Cc1ccc(NC(=O)CN2C(=O)CSc3ccc(S(=O)(=O)N4CCCCC4)cc32)cc1,.,.,.,55.7*,.,.,41.8*
O=c1[nH]c(C2CCCN(S(=O)(=O)c3cccc(Cl)c3)C2)nc2c1nnn2Cc1ccc2c(c1)OCCO2 (configuration not stated),.,.,.,53.6*,.,.,15.8
CCOc1ccc(C2CC(=O)N(Nc3ccc([N+](=O)[O-])cc3[N+](=O)[O-])C2=O)cc1 (configuration not stated),-4.9,1.5,-4.2,85.9*,.,.,69.4*
CC1(c2nnnn2-c2ccc3c(c2)OCCO3)CCC(=O)N1Cc1cccnc1 (configuration not stated),.,.,.,-13.8,.,.,.
O=C(O)c1ccc(N/N=C/c2ccc(-c3ccc(Cl)cc3Cl)o2)cc1,-0.8,6.9,15.3,74.9*,.,.,77.5*
N/C(=N\c1nc2c(c(=O)[nH]1)CCCC2)Nc1ccccc1Sc1ccccc1,-0.8,-12.7,6.0,51.3*,-3.9,0.2,12.8
COC1=CC(=O)C(O)=C(CCCCCCC/C=C/CCCCCCCC2=C(O)C(=O)C=C(OC)C2=O)C1=O,.,.,.,41.5,.,.,.
CSCC[C@H](NC(=O)c1ccc(Cl)c([N+](=O)[O-])c1)c1nc2ccccc2[nH]1,7.8,-21.0,-12.5,59.2*,-13.2,0.0,63.6*
CCCCCC(=O)Nc1ccc2oc(-c3cncc(Br)c3)nc2c1,-4.9,-0.2,19.8,-9.9,-0.8,1.3,.
COc1ccc([C@H]2N[C@]3(CCCN(Cc4ccc(F)cc4)C3=O)[C@H]3C(=O)N(C)C(=O)[C@@H]23)cc1,.,.,.,-7.3,.,.,.
CCOC(=O)N1CCC(N2Cc3cccc(C(=O)Nc4ccccc4OC)c3C2=O)CC1,.,.,13.7,1.8,.,.,.
O=C(/C=C/c1ccc(Cl)cc1Cl)N1CCN(c2ccc([N+](=O)[O-])c(N3CCOCC3)c2)CC1,6.9,-4.4,-2.1,64.8*,7.5,0.7,16.5
CCCCc1c(-c2ccccc2OC)ncn1CCc1ccccc1Cl,.,.,.,15.6,.,.,.
CCc1ccc(NC(=O)COc2ccc(F)cc2C(=O)c2cnn(-c3ccccc3)c2)cc1,6.5,-16.8,-16.1,52.9*,-1.8,1.9,-0.2
O=C(CCNC(=O)c1ccc([N+](=O)[O-])cc1)NCCc1ccc(Cl)cc1,.,.,-14.1,61.7*,.,.,69.9*
CC(C)CN(C(=O)COc1ccccc1C(=O)NCc1ccccc1)C1CCS(=O)(=O)C1 (configuration not stated),.,.,.,-4.7,.,.,.
Cc1ccc(NC(=O)CCNC(=O)c2ccc([N+](=O)[O-])cc2)cc1C,.,.,13.1,64.5*,.,.,68.9*
COc1ccc(CNC(=O)COC(=O)CCOc2ccccc2)cc1,2.2,-6.8,1.0,-1.0,-5.8,0.3,.
O=C(O)c1ccccc1NS(=O)(=O)c1ccc(NN=Cc2ccc(F)cc2)c([N+](=O)[O-])c1,.,.,.,57.1*,.,.,70.9*
CC1=C(C(=O)N2CCCCCC2)CC(CC(=O)NCCN2CCOCC2)C(=O)N1Cc1ccc(F)cc1 (configuration not stated),.,.,.,0.3,.,.,.
COc1cc(CN2C[C@@H](CO)O[C@@H](n3cnc4c(NCc5ccco5)ncnc43)C2)cc(OC)c1OC,.,.,.,-6.8,.,.,.
CN1C(=O)CON=C1c1cccc2ccccc12,.,.,.,-4.9,.,.,.
Cc1ccc(C)c(S(=O)(=O)N2CCN(C(=O)Cc3ccc(S(=O)(=O)N4CCOCC4)s3)CC2)c1,.,.,.,69.4*,.,.,63.0*
COc1ccc(C=C2SC(=S)NC2=O)cc1,.,.,.,8.8,.,.,.
